Compound activity as filed in PubChem BioAssay.
NSD2 inh – inhibitors of human histone methyltransferase NSD2. NSD2 peptide methylation, AlphaScreen, 120 min. inhibition, % at 12.5 µM. O96028. AID 743445. actives 0.54% (n = 310,000); in the data active means inhibition above about 50%
Target sequence (O96028 whole entry, looked up): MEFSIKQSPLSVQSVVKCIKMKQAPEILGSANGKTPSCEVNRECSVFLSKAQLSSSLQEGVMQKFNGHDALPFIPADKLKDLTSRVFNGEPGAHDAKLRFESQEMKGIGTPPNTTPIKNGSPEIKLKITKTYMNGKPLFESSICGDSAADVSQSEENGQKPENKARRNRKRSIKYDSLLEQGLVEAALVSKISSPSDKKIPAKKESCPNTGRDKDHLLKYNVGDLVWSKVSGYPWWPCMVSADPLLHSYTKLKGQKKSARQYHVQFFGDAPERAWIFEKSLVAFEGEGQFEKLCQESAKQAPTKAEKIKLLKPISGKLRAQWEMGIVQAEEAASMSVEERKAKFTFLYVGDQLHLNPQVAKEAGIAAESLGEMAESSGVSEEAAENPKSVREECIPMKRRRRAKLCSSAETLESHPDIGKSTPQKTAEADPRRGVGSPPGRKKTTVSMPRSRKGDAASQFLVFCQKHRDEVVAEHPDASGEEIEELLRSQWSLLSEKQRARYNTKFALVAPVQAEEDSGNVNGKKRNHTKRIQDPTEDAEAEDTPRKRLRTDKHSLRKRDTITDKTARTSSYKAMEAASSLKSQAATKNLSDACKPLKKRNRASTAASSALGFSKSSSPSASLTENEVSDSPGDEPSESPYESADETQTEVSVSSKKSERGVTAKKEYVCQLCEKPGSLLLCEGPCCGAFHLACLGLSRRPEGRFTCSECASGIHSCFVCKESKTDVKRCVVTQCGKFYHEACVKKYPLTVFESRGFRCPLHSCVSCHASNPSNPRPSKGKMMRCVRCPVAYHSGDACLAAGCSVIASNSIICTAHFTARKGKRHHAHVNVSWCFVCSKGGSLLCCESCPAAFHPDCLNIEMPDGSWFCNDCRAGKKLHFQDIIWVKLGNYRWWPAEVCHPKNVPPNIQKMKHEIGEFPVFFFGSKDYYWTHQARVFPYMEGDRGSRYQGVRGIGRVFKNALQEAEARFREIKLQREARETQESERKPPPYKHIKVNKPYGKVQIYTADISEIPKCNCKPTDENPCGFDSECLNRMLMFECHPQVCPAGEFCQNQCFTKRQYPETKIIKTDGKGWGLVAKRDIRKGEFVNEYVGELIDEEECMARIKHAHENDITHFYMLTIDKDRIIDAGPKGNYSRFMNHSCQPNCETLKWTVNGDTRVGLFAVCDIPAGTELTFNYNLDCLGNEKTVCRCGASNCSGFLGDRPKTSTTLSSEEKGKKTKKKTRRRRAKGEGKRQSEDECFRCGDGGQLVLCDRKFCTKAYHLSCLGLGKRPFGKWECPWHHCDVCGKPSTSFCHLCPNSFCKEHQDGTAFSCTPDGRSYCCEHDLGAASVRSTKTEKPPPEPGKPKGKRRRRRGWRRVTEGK
Glyco luc inh – N-linked glycosylation inhibition | D54 ERlucT glycosylation luciferase reporter, 24 h; percent of 100 nM tunicamycin response | actives 0.23% (n = 360,000) | reporter increase, % at 12.5 µM;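 active means mean luciferase reporter signal, scaled so untreated is 0 and the glycosylation-blocking control 100, at or above a set limit in every replicate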;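 further: luciferase carries N-glycosylation sites so blocking glycosylation raises the light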
Wnt act – activators of Wnt/beta-catenin signaling; Wnt/beta-catenin reporter cell assay, activator, plate reader; activation, % at 9.35 µM; actives 1.2% (n = 300,000); in the data active means activation above about 30%, passing the limit was not always enough
MITF TRPM1 inh – MITF TRPM1 promoter inhibition in SK-MEL-5 cells | SK-MEL-5 TRPM1 promoter luciferase, 24 h | inhibition, % at 12.5 µM | actives 0.83% (n = 330,000) | AID 488899;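 active means mean inhibition across replicates of 60% or more, whatever share of single replicates reaches that level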
PfHsp90 yeast 2 – inhibits growth of yeast expressing Plasmodium falciparum Hsp90; S. cerevisiae expressing PfHsp90, BacTiter-Glo ATP, 48 h; yeast lacking PDR1 and PDR3 efflux regulators; actives 0.32% (n = 310,000); inhibition, % at 9.4 µM;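 active means every replicate shows inhibition above about 80%, whatever the replicate mean, limit read from the data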
MITF act – activators of MITF-driven TRPM1 promoter activity in SK-MEL-5 cells | SK-MEL-5 TRPM1-promoter luciferase, 24 h; % of positive control, neutral wells = 0 | activation, % at 12.5 µM | actives 0.75% (n = 300,000) | AID 588334;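 active means mean activation of at least 80% with every replicate also reaching 80%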
Of the large screens only hits and unclear results are named; the others gave an inactive call. Hits are enriched below; roughly 2.9% of the tested compounds scored in any of these assays.

C=CCN1C2CCCC1CC(NC(=S)Nc1ccc(Cl)cc1)C2 (stereo not given)	Wnt act 39
Clc1ccc(-n2c(SCc3cccc4ccccc34)nnc2-c2ccccn2)cc1	none (no result: Glyco luc inh, Wnt act, MITF TRPM1 inh, PfHsp90 yeast 2, MITF act)
O=C1C(O)=C(O)C(=O)c2ccccc21	none (no result: NSD2 inh)
COc1cc(-c2noc(-c3cccc(Cl)c3)n2)cc(OC)c1OC	none (no result: MITF act)
Cc1cc(NC(c2ccc(Cl)cc2)c2ccc3cccnc3c2O)no1 (stereo not given)	MITF TRPM1 inh 78, PfHsp90 yeast 2 101 (no result: NSD2 inh)
COC(=O)C1=C(C)N(Cc2ccccc2C(F)(F)F)C(=NCc2cc(OC)c(OC)c(OC)c2)NC1CCc1ccccc1 (stereo not given)	none (no result: NSD2 inh, Glyco luc inh, MITF TRPM1 inh, PfHsp90 yeast 2, MITF act)
COc1cccc2nc3c(C(=O)NCCN(C)C)cccc3cc12	Glyco luc inh 48.6, MITF TRPM1 inh 77.1 (no result: NSD2 inh, MITF act)
CC(C)CCNC(=O)C1CC(c2cccc([N+](=O)[O-])c2)=NO1 (stereo not given)	none (no result: NSD2 inh)
Cc1ccc(C)c(NC(=O)c2cc(-c3cc(C)ccc3O)n[nH]2)c1	MITF act 117
COc1ccc(C2c3ccc4ccccc4c3Oc3ncn(CCCN(C)C)c(=N)c32)cc1 (stereo not given)	MITF TRPM1 inh 101
O=C(CNC(=O)c1cccc(F)c1)N/N=C/c1cccs1	none
O=C(NCc1cccs1)c1cc(-c2ccc(O)cc2)on1	Wnt act 36.9
O=C(/C(=C/O)N=Nc1ccccc1)c1ccncc1	none (no result: Wnt act, PfHsp90 yeast 2)
Cc1ccc2c(COC(=O)C34CC5CC(CC(C5)C3)C4)cc(=O)oc2c1	MITF act 103 (no result: Wnt act)
Cc1ccc(S(=O)(=O)N2CCCC(C(=O)Nc3cccnc3)C2)cc1 (stereo not given)	none (no result: Wnt act, PfHsp90 yeast 2, MITF act)
CC(=O)c1ccc2noc(-c3ccccc3)c2c1	none
CSc1ccccc1OCc1cc(C(=O)N(C)C2CCCc3ccccc32)no1 (stereo not given)	none (no result: NSD2 inh)
O=C(NNC(=S)Nc1ccccc1)c1ccc(O)cc1	Wnt act 57, MITF act inconclusive
Cc1ccc(-n2c(Cc3cccs3)nnc2SCc2ccc(Br)cc2)cc1	none (no result: Glyco luc inh, Wnt act, MITF TRPM1 inh, PfHsp90 yeast 2, MITF act)
O=C(OCCC12CC3CC(CC(C3)C1)C2)c1ccc(NCc2cc(O)ccc2O)cc1	MITF TRPM1 inh 67
O=C(CN1CCCN(Cc2ccc(F)cc2Cl)C1=O)NC1CCCC1	none
COc1cc(/C=C/c2ccc3cccc(O)c3n2)cc(Cl)c1OC	Wnt act 46.7 (no result: NSD2 inh)
COc1ccc(C2c3ccc4ccccc4c3Oc3ncn(Cc4ccco4)c(=N)c32)cc1OC (stereo not given)	none (no result: Wnt act)
COc1ccc(-c2coc3c(C(=O)NCCN(C)C)cccc23)c(C)c1	none (no result: MITF TRPM1 inh, PfHsp90 yeast 2, MITF act)
COc1ccc([C@@H]2CC=C(C(=O)O)[C@H](c3ccc(Cl)cc3)N2S(=O)(=O)c2ccccc2C)cc1	none (no result: NSD2 inh)
CCN1CCN(C(c2ccc(C(F)(F)F)cc2)c2ccc3cccnc3c2O)CC1 (stereo not given)	MITF TRPM1 inh 66, PfHsp90 yeast 2 121
NNc1nc(-c2ccccc2)cc(-c2ccccc2O)n1	none
COc1ccc(-c2nnc(NC(=O)C(C)C)s2)c(OC)c1	Wnt act 34 (no result: NSD2 inh)
N/C(=N\O)c1ccc(NC(=O)c2cccs2)cc1	Wnt act 40.3 (no result: NSD2 inh)
COc1ccc(NC(=O)CSc2ccc3nnc(-c4ccccn4)n3n2)c(OC)c1	none
COc1ccc(NC(=O)[C@@H](NC(=O)N2C[C@H]3C[C@@H](C2)c2cccc(=O)n2C3)C(C)C)cc1OC	none (no result: NSD2 inh)
CCCCC[n+]1ccn(C2=C([O-])c3ccccc3C(=O)/C2=N\S(=O)(=O)c2ccc(Cl)cc2)c1	MITF TRPM1 inh 78 (no result: MITF act)
O=C1c2ccccc2-c2nc3ccccc3cc21	Wnt act 58.8
Cc1ccccc1OCCCn1c(=O)sc2ccccc21	none (no result: Wnt act)
CCCCOc1ccc(C(=O)Nc2cccc(C)n2)cc1	MITF act 103 (no result: Wnt act)
COc1cccc(C(=O)Nc2ccc(NC(=O)c3ccco3)nc2)c1	MITF act 93 (no result: Wnt act)
CNC(=S)N(Cc1ccccc1)Cc1cccnc1	none
O=C(NNC(=S)NC(=O)c1ccccc1)c1ccc(O)cc1	none
CC(=O)Nc1sc(C)c(C)c1C(=O)OCC(=O)Nc1ccccc1	Glyco luc inh 84.6
NS(=O)(=O)c1cc(C(=O)NC2CCSc3ccccc32)ccc1Cl (stereo not given)	NSD2 inh 180.4
COc1ccccc1C1c2ccc3ccccc3c2Oc2ncn(CCCO)c(=N)c21 (stereo not given)	MITF TRPM1 inh 62 (no result: Wnt act)
COc1ccc(NC(=S)Nc2ccc3nc(C)c(C)nc3c2)cc1	none (no result: PfHsp90 yeast 2, MITF act)
COc1cc(/C=N/n2c(-c3cc(-c4ccccc4)n[nH]3)n[nH]c2=S)ccc1OCc1ccccc1	none (no result: Glyco luc inh, Wnt act, MITF TRPM1 inh, PfHsp90 yeast 2, MITF act)
Cc1ccc(Nc2n[nH]c(C)c2[N+](=O)[O-])cc1	Wnt act 45, MITF act 96
COc1ccc(Cl)cc1S(=O)(=O)NC(C)C(=O)NCCCN1CCOCC1 (stereo not given)	none (no result: Glyco luc inh, Wnt act, MITF TRPM1 inh, PfHsp90 yeast 2, MITF act)
CCOC(=O)c1cc(-c2cc(OC)c(OC)c(OC)c2)nc2c1c(=O)[nH]c(=O)n2Cc1ccccc1	none
C=C(CN(C)C)C(=O)c1cc(C)ccc1C	MITF TRPM1 inh 106 (no result: MITF act)
CC1CCN(C(=O)Nc2ccc3nsnc3c2)CC1	MITF act 100 (no result: Wnt act)
CCc1cc(C(=O)COc2ccc(F)cc2)c(O)cc1O	Wnt act 42.5
O=C(CCNC(=O)C1CCN(S(=O)(=O)c2ccc(F)cc2)CC1)NCc1ccc(F)cc1	none
Cc1ccc(/C=[N+](\[O-])c2ccc(N(C)C)cc2)c2nsnc12	PfHsp90 yeast 2 109
CCOC(=O)c1ccc(NC(=O)C2C3CCCCC32)cc1 (stereo not given)	MITF act 82
COc1ccccc1/C=C/C(=O)c1ccccc1	none
CCCOC(=O)Nc1nc2ccccc2o1	Wnt act 37
COc1ccc(CN(CCN2CCOCC2)C(=O)c2cccc(F)c2)cc1OC	none (no result: Glyco luc inh, Wnt act, MITF TRPM1 inh, PfHsp90 yeast 2, MITF act)
CCCc1cc(Nc2cccc(OCC)c2)n2ncnc2n1	none (no result: Wnt act, PfHsp90 yeast 2)
O=C(O)c1cccc(NC(=O)c2ccccc2NC(=O)c2ccco2)c1	none (no result: NSD2 inh)
Cc1cc2sc3ccc(C#CC4(O)CCCCC4)cc3c(=O)c2cc1C	MITF TRPM1 inh 96 (no result: NSD2 inh)
N/C(=N\OC(=O)c1ccccc1Cl)c1ccccn1	MITF TRPM1 inh 66
COC(=O)c1cc(Cl)nc2ccccc12	none
CCCC(=O)NC(c1ccccc1Cl)c1ccc2cccnc2c1O (stereo not given)	PfHsp90 yeast 2 113 (no result: MITF TRPM1 inh, MITF act)
COc1ccc(C(=O)NCCN(C)C)c2nc3ccccc3cc12	Glyco luc inh 54.3, MITF TRPM1 inh 95.4 (no result: MITF act)
Cc1cc2sc(NC(=O)c3ccco3)nc2cc1Cl	Wnt act 30 (no result: MITF act)
Cc1ccc(C(=O)Oc2cccc(-n3cnnn3)c2)cc1	MITF act 112
